# PubChem BioAssay AID449728 (The Scripps Research Institute Molecular Screening Center, 2010)
# The campaign covered roughly 330,000 compounds. About 900 (0.27%) were called active. The sample as a whole holds a higher share of actives than the screen did. A number with no mark means an inactive call.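 Rule for the calls: active = inhibition above the campaign's mean inhibition across all tested compounds plus 3 SD (cut at about 9.9% in these data); inactive = the rest.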
# Assay: E. coli V3065 growth inhibition, primary screen, counter-screen for AddAB inhibitor project, absorbance, OD600 (AID 449728);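 note: uninfected addAB+ strain grown without phage in ampicillin broth; 0% = DMSO wells and 100% = ciprofloxacin 0.95 µg/ml wells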
# Settings: 18 h, at 11.9 µM, hits give high values
row,Compound,inhibition
1,COc1c(N2CCN(C(=S)Nc3ccccc3F)C(C)C2)c(F)cc2c(=O)c(C(=O)O)cn(C3CC3)c12 (stereo not drawn),99% (active)
2,CC1CCN(C(=O)Cn2cc(C(=O)c3ccco3)c3ccccc32)CC1,-0.18%
3,Cc1ccc(C23CC4CC(CC(C(=O)NCC(=O)O)(C4)C2)C3)cc1,1%
4,CC(C)CC(=O)NC(=S)NNC(=O)c1cccc([N+](=O)[O-])c1,-7.21%
5,CN1CCN(C(=O)c2cnn(-c3ccccc3)c2NC(=O)c2ccc([N+](=O)[O-])cc2)CC1,-0.94%
6,O=C1CCC(=O)N(O)CCCCCNC(=O)CCC(=O)N(O)CCCCCNC(=O)CCC(=O)N(O)CCCCCN1,29.4% (active)
7,Oc1c(Cl)cc(Cl)c(Cl)c1Cc1c(O)c(Cl)cc(Cl)c1Cl,12.2% (active)
8,C=CCNC(=O)c1cc(-c2ccccc2O)on1,85.1% (active)
9,Cc1nc2ccccc2nc(=O)c1NNc1ccc([N+](=O)[O-])cc1,-0.37%
10,CCn1cc(C(=O)NCCC(=O)NCCO)c(=O)c2cc3c(cc21)OCO3,1.2%
11,CC(C)[C@@H]1COC(c2cccc(C3=N[C@H](C(C)C)CO3)c2)=N1,-0.25%
12,CCN1/C(=C\c2ccc3ccccc3[n+]2CC)Sc2cc(C)ccc21,15% (active)
13,CC[C@H]1OC(=O)[C@H](C)[C@@H](O[C@H]2C[C@@](C)(OC)[C@@H](O)[C@H](C)O2)[C@H](C)[C@@H](O[C@@H]2O[C@H](C)C[C@H](N(C)C)[C@H]2O)[C@](C)(O)C[C@@H](C)[C@@H]2N[C@@H](COCCOC)O[C@H]([C@H]2C)[C@]1(C)O,39.7% (active)
14,NC(=O)NCCCC(=O)O,-0.17%
15,O=C(CSc1ccccn1)N1CCN(S(=O)(=O)c2ccc(Cl)cc2)CC1,-1.3%
16,COc1cc(OC)cc(-c2c(C#Cc3ccsc3)c3cc(-c4ccc(SC)cc4)ccc3n2C)c1,0.52%
17,CC(=O)Oc1ccccc1C(=O)Nc1ncc([N+](=O)[O-])s1,11.2% (active)
18,O=C(NC(=S)Nc1ncccn1)c1ccccc1Br,0.5%
19,CCOC(=O)c1nnn2c1nc(N1CCN(c3ccccc3)CC1)c1ccccc12,1.28%
20,CC(C)[C@H](NC(=O)c1ccc(F)cc1)C(=O)OCC(=O)NC(=O)c1cccn1C,-1.29%
21,COc1ccc(Br)cc1/C=N/Nc1ccc(Cl)c(C(=O)O)c1,-3.01%
22,CCOc1ccccc1NC(=O)Cc1cccs1,1.04%
23,C/C(CC(C)C)=N\Oc1nc(C)cc(C)n1,0.81%
24,CCN(CC)c1ccc(NC(=O)CN2CCN(c3ccccn3)CC2)cc1,10.5% (active)

row,Compound,inhibition
1,Cc1ccc(CN2CCC(N3CCC(C(=O)NCC4CCCO4)CC3)CC2)o1 (stereo not drawn),-1.01%
2,CCn1c(=O)cc(SCC(=O)NCc2ccc3c(c2)OCO3)c2ccccc21,-0.5%
3,O=C(CSc1ccc(-c2ccccc2)nn1)NCC1CCCO1 (stereo not drawn),0.59%
4,CC(=O)c1c(C)n([O-])c2ccccc2[n+]1=O,30.7% (active)
5,Cc1nnc(N/N=C/C2CC=CCC2)[nH]c1=O (stereo not drawn),-0.18%
6,CCOC(=O)c1ccc(NC(=O)CSc2nnc(COc3ccccc3OC)n2C)cc1,2.63%
7,COC(=O)c1oc2ccc(Br)cc2c1NC(C)=O,1.03%
8,O=C(NCC1CCCO1)/C(=C/c1ccc(Cl)cc1)NC(=O)c1ccccc1 (stereo not drawn),0.6%
9,COc1ccc(C(=O)/C=C/c2cccnc2)c(OC)c1,-1.21%
10,CC(=O)N(O)CCCCCNC(=O)CCC(=O)N(O)CCCCCNC(=O)CCC(=O)N(O)CCCCCNC(=O)CCC(=O)O,25.5% (active)
11,Cc1ccc(SCc2c(C(=O)N/N=C/c3cccnc3)nnn2-c2nonc2N)cc1,1.61%
12,CC(=O)OCCOCn1cnn2c(=O)c(Br)c(C)nc12,-2.04%
13,CC1CCCC(NC(=O)c2cc(S(=O)(=O)N3CCCCC3)ccc2Cl)C1C (stereo not drawn),-1.24%
14,CCCCC(=O)Nc1nnc(S(=O)(=O)N(C)Cc2ccco2)s1,1.69%
15,CC1CN(C(=S)Nc2ccccc2F)CC(C)O1 (stereo not drawn),0.45%
16,CN(Cc1ccco1)S(=O)(=O)c1nnc(NC(=O)c2ccccc2)s1,0%
17,COC(=O)c1ccc(COC(=O)c2cnccn2)cc1,-0.61%
18,O=C(NNC(=O)C1CCCC1)c1ccc(F)cc1,-1.97%
19,Nc1nonc1-n1nnc(C(=O)N/N=C/c2ccccc2O)c1CN1CCCC1,-0.26%
20,CCn1cc(/C=C2/SC(=S)NC2=O)c(C)n1,0%
21,NNC(=O)c1ccc(COCC(F)(F)C(F)F)cc1,3.04%
22,COCCCNC(=O)C1CCC(CNS(=O)(=O)c2ccc(OC)cc2)CC1 (stereo not drawn),-1.01%
23,O=C(CN1CCN(c2ccccn2)CC1)Nc1ccc(Br)cc1,2.27%
24,O=C(Nc1ccc(Br)cn1)c1ccc([N+](=O)[O-])o1,32.3% (active)

row,Compound,inhibition
1,OCc1ccc(-c2ccccc2)c(-c2ccccc2)c1,-4.27%
2,O=C(NNC(=O)c1cc(S(=O)(=O)N2CCCCC2)ccc1Cl)c1ccccc1O,10.3% (active)
3,CCOC(=O)N1CCN(Cc2nc3cc(NC(=O)CC)ccc3n2CC)CC1,-0.18%
4,CCCCNC(=O)Nc1c(C)cc(SC#N)cc1C,2.5%
5,COc1cccc(-c2sc3ccc(OC)cc3c2-c2ccc(OCCN3CCCCC3)cc2)c1,-0.53%
6,CCNC(=S)N1CCN(c2ncccn2)CC1,0.78%
7,COc1cc(NC(=S)NCc2ccco2)c(OC)cc1Cl,-0.7%
8,O=C(Cn1cc(C(=O)c2cccs2)c2ccccc21)NCc1cccs1,0.18%
9,COc1ccc(C(=O)NCC(=O)N/N=C/c2ccc([N+](=O)[O-])o2)cc1OC,5.52%
10,CC1CC1C(=O)OCC(=O)c1c(N)n(C)c(=O)n(C)c1=O (stereo not drawn),-1.26%
11,O=c1ccc2c(-c3ccccc3S(=O)(=O)O)c3ccc(O)c(O)c3oc-2c1O,20.2% (active)
12,CCCc1nc(SCC(=O)N2CCCC2)c2c(=O)n(C)c(=O)n(C)c2n1,0.51%
13,COc1ccc(NC(=O)c2ccccc2[N+](=O)[O-])cc1OC,-1.73%
14,Cc1cnc(C(=O)OCC(=O)NCCCc2ccccc2)cn1,-0.78%
15,CC(=O)NC12CC3CC(C1)CC(C(=O)N1CCN(S(=O)(=O)c4cccs4)CC1)(C3)C2,-1.77%
16,CS(=O)(=O)N(CC(=O)Nc1ccc(Cl)c(Cl)c1)C1CCCCC1,0.42%
17,O=C(Nc1ccc2nc3n(c(=O)c2c1)CCCC3)c1ccc(Cl)nc1,-2.17%
18,COc1ccc(/C=C/C(=O)c2cc(Br)ccc(=O)c2O)cc1,10.9% (active)
19,CCn1cc(C(=O)NCCO)c(=O)c2cc(F)c(N3CCN(C)CC3)cc21,97.8% (active)
20,CCc1c(C)nc2ncnn2c1N1CCC(C(=O)NCc2ccc3c(c2)OCO3)CC1,-1.08%
21,Cc1ccccc1NC(=O)NC1(C(=O)N2CCCC2)CCCCC1,-1.26%
22,CCn1c(=O)c(C(=O)NCc2ccc3c(c2)OCO3)c(O)c2ccccc21,0.18%
23,O=C(Nc1cccc(O)c1)c1ccc(C(=O)c2ccccc2)o1,0.43%
24,CCCCCCNC(=O)CSc1nccn1Cc1ccccc1,-3.38%

row,Compound,inhibition
1,CC(C)(C)NC(=O)COC(=O)c1cc(Br)ccc1Cl,-0.09%
2,CC12C(=O)N(n3cnnc3)C(=O)C1C1C=CC2C1 (stereo not drawn),1.48%
3,O=C1c2ccccc2C(=O)N1CCC(O)C[N+](=O)[O-] (stereo not drawn),3.02%
4,COc1ccc(NC(=O)CSc2nc(SC)ns2)c(OC)c1,-1.11%
5,CCC1C(=O)NCCN1C(=O)c1ccc2nc(Cc3ccc(OC)cc3)oc2c1 (stereo not drawn),-0.08%
6,CN(C)CCCn1c(SCc2ccc(Cl)cc2)nnc1-c1ccncc1,-1.29%
7,O=C1c2ccccc2C2=Nc3ccccc3SC(c3ccccc3F)C12 (stereo not drawn),19.9% (active)
8,COc1cc(NS(=O)(=O)c2ccc(NC(=O)c3ccc([N+](=O)[O-])cc3)cc2)ncn1,1.53%
9,O=C(NCCc1c[nH]c2ccccc12)c1cc2ccccc2oc1=O,0.17%
10,C#CCSc1nnc(-c2sc3ccccc3c2Cl)o1,2.18%
11,COC(=O)CSc1nc2c(c(C3CC=CCC3)c1C#N)CCC2 (stereo not drawn),0.17%
12,CC1CC(C)CN(CCC(=O)Nc2ccc3c(c2)CCC3)C1 (stereo not drawn),1.48%
13,Oc1ccc2ccccc2c1N=Nc1nccs1,13.9% (active)
14,COC(=O)c1sc(SC)c(S(=O)(=O)C(C)C)c1N/N=C(\C#N)S(=O)(=O)c1ccccn1,-1.95%
15,CCOc1ccc(OCCSc2nc3ccccc3n2CC(=O)O)cc1,-0.94%
16,C=CC1=C(C(=O)O)N2C(=O)[C@@H](NC(=O)/C(=N/OCC(=O)O)c3csc(N)n3)[C@H]2SC1,97.6% (active)
17,CC(NS(=O)(=O)c1ccc(Cl)cc1)C(=O)Nc1ccc2c(c1)OCCO2 (stereo not drawn),-2.14%
18,CCC1(C)Cc2c(sc3[nH]c(=S)n(Cc4ccccc4)c(=O)c23)CO1 (stereo not drawn),-1.73%
19,CCCc1nc(N)nc2c1C(=O)CC(C)(C)C2,0%
20,O=C(CCC(=O)NNc1nc2ccccc2c2nc(-c3ccccc3)nn12)NCCCN1CCCC1=O,-1.57%
21,CCOC(=O)C1=C(C)N=C2c3ccccc3C(=O)C2C1c1ccc(Br)cc1 (stereo not drawn),0.42%
